# Results from the supplement of paper PMC12282887.
# ± gives the standard deviation of the averaged measurements.
# Assays:
# Experiment in all cases: promoter activity interaction Z-score (Lux/OD deviation from empty-vector control); higher = stronger promoter induction by the compound
# [1] = system: E. coli BW25113 acrABp lux reporter
# How it was run: (§1)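 Every compound was given at four 1:2 dilutions, in biological duplicates, to E. coli BW25113 carrying low-copy luxCDABE promoter reporters in wild-type or single-gene deletion backgrounds. Growth in 40 µl LB Lennox in 384-well plates at 37°C was followed by OD600 and luminescence readings every 30 min for 12 h, integrated over 0–8 h for wild type and 1–9 h for deletion strains, with wells below 10% of the median growth value excluded. Scores are Z-transformed residuals of growth-normalised luminescence fitted against a control.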
# [2] = system: E. coli BW25113 marRABp lux reporter
# How it was run: as §1
# [3] = system: E. coli BW25113 micFp lux reporter
# How it was run: as §1
# [4] = system: E. coli BW25113 ompFp lux reporter
# How it was run: as §1
# [5] = system: E. coli BW25113 robp lux reporter
# How it was run: as §1
# [6] = system: E. coli BW25113 soxSp lux reporter
# How it was run: as §1
# [7] = system: E. coli BW25113 tolCp lux reporter
# How it was run: as §1
# [8] = 9.8 µg/ml, genetic background: wild type
# [9] = 9.8 µg/ml, genetic background: ΔmarA
# [10] = 9.8 µg/ml, genetic background: Δrob
# [11] = 9.8 µg/ml, genetic background: ΔsoxS
# [12] = 19.5 µg/ml, genetic background: wild type
# [13] = 19.5 µg/ml, genetic background: ΔmarA
# [14] = 19.5 µg/ml, genetic background: Δrob
# [15] = 19.5 µg/ml, genetic background: ΔsoxS
# [16] = 39 µg/ml, genetic background: wild type
# [17] = 39 µg/ml, genetic background: ΔmarA
# [18] = 39 µg/ml, genetic background: Δrob
# [19] = 39 µg/ml, genetic background: ΔsoxS
compound,measurement,setting,value
c1ccc(-c2ccccn2)nc1 [2-2-Bipyridyl],promoter activity interaction Z-score,[1]; [8],-0.38 ± 0.11
same,promoter activity interaction Z-score,[1]; [9],-0.262 ± 0.49
same,promoter activity interaction Z-score,[1]; [10],-0.666 ± 0.24
same,promoter activity interaction Z-score,[1]; [11],-0.339 ± 0.48
same,promoter activity interaction Z-score,[1]; [12],-0.678 ± 0.23
same,promoter activity interaction Z-score,[1]; [13],0.0964 ± 1.5
same,promoter activity interaction Z-score,[1]; [14],-0.696 ± 0.048
same,promoter activity interaction Z-score,[1]; [15],-0.763 ± 0.36
same,promoter activity interaction Z-score,[1]; [16],-0.446 ± 0.45
same,promoter activity interaction Z-score,[1]; [17],1.4 ± 0.6
same,promoter activity interaction Z-score,[1]; [18],-0.276 ± 0.72
same,promoter activity interaction Z-score,[1]; [19],-0.305 ± 0.33
same,promoter activity interaction Z-score,[2]; [8],0.799 ± 0.78
same,promoter activity interaction Z-score,[2]; [9],0.4 ± 0.48
same,promoter activity interaction Z-score,[2]; [10],-0.042 ± 0.093
same,promoter activity interaction Z-score,[2]; [11],-0.2756 ± 0.0019
same,promoter activity interaction Z-score,[2]; [12],0.288 ± 0.12
same,promoter activity interaction Z-score,[2]; [13],0.637 ± 0.14
same,promoter activity interaction Z-score,[2]; [14],-0.32 ± 0.14
same,promoter activity interaction Z-score,[2]; [15],-0.0307 ± 0.0061
same,promoter activity interaction Z-score,[2]; [16],2.32 ± 0.13
same,promoter activity interaction Z-score,[2]; [17],2.22 ± 0.2
same,promoter activity interaction Z-score,[2]; [18],1.59 ± 0.24
same,promoter activity interaction Z-score,[2]; [19],1.67 ± 0.33
same,promoter activity interaction Z-score,[3]; [8],0.412 ± 0.33
same,promoter activity interaction Z-score,[3]; [9],0.243 ± 0.14
same,promoter activity interaction Z-score,[3]; [10],0.0359 ± 0.019
same,promoter activity interaction Z-score,[3]; [11],0.7191 ± 0.0054
same,promoter activity interaction Z-score,[3]; [12],1.15 ± 0.4
same,promoter activity interaction Z-score,[3]; [13],0.622 ± 0.29
same,promoter activity interaction Z-score,[3]; [14],0.498 ± 0.0061
same,promoter activity interaction Z-score,[3]; [15],3.01 ± 0.73
same,promoter activity interaction Z-score,[3]; [16],5.52 ± 0.58
same,promoter activity interaction Z-score,[3]; [17],0.943 ± 0.12
same,promoter activity interaction Z-score,[3]; [18],7.21 ± 1.5
same,promoter activity interaction Z-score,[3]; [19],9.5118 ± 0.00024
same,promoter activity interaction Z-score,[4]; [8],-0.0949 ± 0.034
same,promoter activity interaction Z-score,[4]; [9],-0.555 ± 0.58
same,promoter activity interaction Z-score,[4]; [10],-0.389 ± 0.39
same,promoter activity interaction Z-score,[4]; [11],-0.351 ± 0.17
same,promoter activity interaction Z-score,[4]; [12],-0.745 ± 0.54
same,promoter activity interaction Z-score,[4]; [13],-0.948 ± 0.58
same,promoter activity interaction Z-score,[4]; [14],-0.682 ± 0.16
same,promoter activity interaction Z-score,[4]; [15],-0.195 ± 0.78
same,promoter activity interaction Z-score,[4]; [16],-1.5 ± 0.86
same,promoter activity interaction Z-score,[4]; [17],-1.52 ± 0.45
same,promoter activity interaction Z-score,[4]; [18],-0.777 ± 0.2
same,promoter activity interaction Z-score,[4]; [19],0.325 ± 1.2
same,promoter activity interaction Z-score,[5]; [8],-0.0517 ± 0.47
same,promoter activity interaction Z-score,[5]; [9],0.352 ± 0.77
same,promoter activity interaction Z-score,[5]; [10],-0.375 ± 0.059
same,promoter activity interaction Z-score,[5]; [11],-0.326 ± 0.77
same,promoter activity interaction Z-score,[5]; [12],-0.772 ± 0.88
same,promoter activity interaction Z-score,[5]; [13],0.322 ± 0.12
same,promoter activity interaction Z-score,[5]; [14],-0.387 ± 0.49
same,promoter activity interaction Z-score,[5]; [15],-0.7 ± 0.084
same,promoter activity interaction Z-score,[5]; [16],-0.663 ± 1
same,promoter activity interaction Z-score,[5]; [17],0.193 ± 0.17
same,promoter activity interaction Z-score,[5]; [18],0.111 ± 0.013
same,promoter activity interaction Z-score,[5]; [19],1.63 ± 3.1
same,promoter activity interaction Z-score,[6]; [8],0.0863 ± 0.015
same,promoter activity interaction Z-score,[6]; [9],0.104 ± 0.016
same,promoter activity interaction Z-score,[6]; [10],-0.0121 ± 0.077
same,promoter activity interaction Z-score,[6]; [11],-0.208 ± 0.27
same,promoter activity interaction Z-score,[6]; [12],-0.706 ± 0.15
same,promoter activity interaction Z-score,[6]; [13],-0.407 ± 0.018
same,promoter activity interaction Z-score,[6]; [14],-0.63 ± 0.12
same,promoter activity interaction Z-score,[6]; [15],-0.64 ± 0.078
same,promoter activity interaction Z-score,[6]; [16],-1.84 ± 0.052
same,promoter activity interaction Z-score,[6]; [17],-1.08 ± 0.22
same,promoter activity interaction Z-score,[6]; [18],-1.495 ± 0.0068
same,promoter activity interaction Z-score,[6]; [19],-1.14 ± 0.73
same,promoter activity interaction Z-score,[7]; [8],-0.433 ± 0.08
same,promoter activity interaction Z-score,[7]; [9],-0.587 ± 0.68
same,promoter activity interaction Z-score,[7]; [10],-0.425 ± 0.56
same,promoter activity interaction Z-score,[7]; [11],0.264 ± 0.45
same,promoter activity interaction Z-score,[7]; [12],-1.32 ± 0.36
same,promoter activity interaction Z-score,[7]; [13],-0.963 ± 0.81
same,promoter activity interaction Z-score,[7]; [14],-0.8 ± 0.27
same,promoter activity interaction Z-score,[7]; [15],-0.588 ± 0.17
same,promoter activity interaction Z-score,[7]; [16],-0.831 ± 0.2
same,promoter activity interaction Z-score,[7]; [17],-1.07 ± 0.4
same,promoter activity interaction Z-score,[7]; [18],0.715 ± 0.83
same,promoter activity interaction Z-score,[7]; [19],1.8 ± 1.5
